This note sets out measurements from the supplement of paper PMC9399229.

Where “and” joins values, the source holds several entries; their conditions need not be identical. Equal values may be shown once. Where a name gives a salt, the structure may show the parent alone. Over roughly 1,900 compounds, “relative cell viability (CellTiter-Glo), compound plus cabozantinib, relative to the cabozantinib arm (arm median 1.05; reference not stated)” has its median near 1.1; the lowest 2% begin near 0.15. Only a selection was taken, and the lowest values are over-represented in it overall.

This assay relates to Hep3B. In words: relative cell viability (CellTiter-Glo), compound plus cabozantinib, relative to the cabozantinib arm (arm median 1.05; reference not stated) (fraction); higher = more viable cells (less growth inhibition). Particulars: cabozantinib 2 µM; 4 days. (In general: In ATP-based viability assays light output follows the ATP content of the culture.)
On to `O=C(O)Cc1cccc(OCCCN(Cc2cccc(C(F)(F)F)c2Cl)CC(c2ccccc2)c2ccccc2)c1`, for which the relative cell viability was found to be 1.15.

Turning to `CCOC(=O)c1ccc(N2NC(=O)C(=Cc3ccc([N+](=O)[O-])o3)C2=O)cc1`, the relative cell viability is 1.02.

With `CCOCC(O)COc1ccc(NC(=O)CC[S+](C)C)cc1` (stereo not drawn) [Suplatast Tosylate], the relative cell viability stood at 1.

As to `CC1(C)CNc2cc(NC(=O)c3cccnc3NCc3ccncc3)ccc21` [Motesanib Diphosphate (AMG-706)], the relative cell viability worked out at 1.09.

For the molecule `C=CC(=O)Nc1cccc(Nc2nc(Nc3ccc(NC4CN(CCF)C4)cc3OC)ncc2C(F)(F)F)c1`, the relative cell viability stood at 0.885.

As for `Cc1ccc(S(=O)(=O)n2c(N)nc3ccccc32)cc1` [ML130 (Nodinitib-1)], the relative cell viability is 1.2.

`Cc1ccc2c(=O)c3cccc(CC(=O)O)c3oc2c1C` [DMXAA (Vadimezan)]: the relative cell viability was determined as 1.17.

Take `O=c1cc(CN2CCOCC2)occ1OCCCCCSc1ccnc2cc(C(F)(F)F)ccc12`: the relative cell viability was determined as 1.13.

As to `Cc1c(-c2ccc(O)cc2)n(Cc2ccc(OCCN3CCCCCC3)cc2)c2ccc(O)cc12` [Bazedoxifene HCl], the relative cell viability was 0.867.

As to `Cc1cccc(-c2[nH]c(CNc3ccccc3F)nc2-c2ccc3ncnn3c2)n1`, the relative cell viability came to 1.1.

For the molecule `CC(C=CC(=O)NO)=CC(C)C(=O)c1ccc(N(C)C)cc1` (stereo not drawn) [Trichostatin A (TSA)], the relative cell viability was determined as 0.165.

Consider `CNCc1ccc(C)c(NC(=O)c2ccc(Nc3nc(-c4ccccc4)c4ccccc4n3)cc2)c1`, for which the relative cell viability was determined as 0.858.

For `CC(C)N(CC[C@H](c1ccccc1)c1cc(CO)ccc1O)C(C)C`, the relative cell viability stood at 1.1.

Regarding `O=C(c1cccc(Cl)c1F)N1CCN(Cc2cccc(Nc3nccs3)n2)CC1`, the relative cell viability worked out at 1.06.

Turning to `O=C(Nc1cccc(Cl)c1)c1ccccn1`, the relative cell viability is 1.02.

As for `Clc1ccc(NN=C(c2ccccc2)c2ccccn2)nc1`, the relative cell viability came out at 0.087.

Consider `C[C@H](CCC(=O)O)[C@H]1CC[C@H]2[C@@H]3C[C@H](O)[C@@H]4C[C@H](O)CC[C@]4(C)[C@H]3CC[C@]12C` [Hyodeoxycholic acid (HDCA)], for which the relative cell viability is 1.11.

With `COC(=O)[C@H](CCSC)NC(=O)c1ccc(NC[C@@H](N)CS)cc1-c1ccccc1`, the relative cell viability came out at 1.16.

For the molecule `NC1(Cc2ccc(Cl)cc2)CCN(c2ncnc3[nH]ccc23)CC1`, the relative cell viability stood at 0.989.

On to `COc1nc(-c2ccc3c(c2)OCO3)n(-c2ccc(NC(=O)CSc3ccccc3)cc2)n1` [SecinH3], for which the relative cell viability is 1.24.

For `C[C@@H]1CC(=O)NN=C1c1ccc(NN=C(C#N)C#N)cc1` [Levosimendan], the relative cell viability is 1.15.

On to `Cc1coc2c1C(=O)C(=O)c1c-2ccc2c1CCCC2(C)C` [Tanshinone IIA], for which the relative cell viability was 0.985.

As for `Nc1nc(N)c2nc(-c3cccc(O)c3)c(-c3cccc(O)c3)nc2n1`, the relative cell viability came out at 0.944.

On to `COc1ccc(C(=O)Nc2sc3c(c2C(N)=O)CCCC3)cc1OC`, for which the relative cell viability was found to be 1.03.

For `Cc1ccc(NC(=O)C2(c3ccc4c(c3)OC(F)(F)O4)CC2)nc1-c1cccc(C(=O)O)c1` [VX-809 (Lumacaftor)], the relative cell viability was determined as 0.168.

Take `CN(C)CCOc1ccc(/C(=C(/CCCl)c2ccccc2)c2ccccc2)cc1` [Toremifene Citrate]: the relative cell viability came to 1.06.

`CC(C)C[C@H](NC(=O)[C@H](Cc1ccccc1)NC(=O)c1cnccn1)B(O)O` [Bortezomib (PS-341)]: the relative cell viability was 0.396.

Regarding `O=C(O)CCNC(=O)c1ccccc1` [Betamipron], the relative cell viability amounted to 0.99.

On to `O=C(O)c1ccccc1` [Benzoic Acid], for which the relative cell viability is 1.12.

On to `CN(NC(=O)CC(=O)NN(C)C(=S)c1ccccc1)C(=S)c1ccccc1` [Elesclomol (STA-4783)], for which the relative cell viability was 0.00669.

As to `O=C(NC[C@H](O)CN1CCc2ccccc2C1)c1cc(NC2COC2)ncn1`, the relative cell viability was determined as 1.13.

For the molecule `OC[C@H]1OC(O)[C@H](O)[C@@H](O)[C@@H]1O` (stereo partly drawn) [Dextrose], the relative cell viability amounted to 1.01.

Take `Cc1nc(Nc2n[nH]c3c2CN(C(=O)N[C@H](CN(C)C)c2ccccc2)C3(C)C)c2sccc2n1`: the relative cell viability was found to be 0.149.

Turning to `CC(C)CC(=O)Nc1n[nH]c2c1CN(C(=O)C1CCN(C)CC1)C2(C)C`, the relative cell viability was found to be 0.431.

With `CC1CC(OC(=O)C(O)c2ccccc2)CC(C)(C)C1` (stereo not drawn) [Cyclandelate], the relative cell viability is 1.07.

As to `O=C(NC1CCOCC1)c1ccc(-c2cc(-c3c[nH]nc3-c3ccccn3)ccn2)cc1`, the relative cell viability is 1.12.

In the case of `O=C(NC1CCNCC1)c1n[nH]cc1NC(=O)c1c(Cl)cccc1Cl`, the relative cell viability is 0.158 and 0.144.

With `NC(=O)Nc1cc(-c2cccc(F)c2)sc1C(=O)N[C@H]1CCCNC1`, the relative cell viability came out at 0.162.

Take `C#C[C@]1(OC(C)=O)CC[C@H]2[C@@H]3CCC4=C[C@@H](OC(C)=O)CC[C@@H]4[C@H]3CC[C@@]21C` [Ethynodiol diacetate]: the relative cell viability worked out at 1.12.

For the molecule `N#Cc1c(Oc2ccc(F)c(NC(=O)Cc3cccc(C(F)(F)F)c3)c2)ccc2nc(NC(=O)C3CC3)sc12`, the relative cell viability was 0.227.

As to `CCNC(=O)c1noc(-c2cc(Cl)c(O)cc2O)c1-c1ccc(OC)cc1`, the relative cell viability amounted to 0.183.

`CCCCc1nc2cc(/C=C/C(=O)NO)ccc2n1CCN(CC)CC` [Pracinostat (SB939)]: the relative cell viability was 0.147.

Take `CN(C)Cc1ccc(S(=O)(=O)n2ccc(/C=C/C(=O)NO)c2)cc1` [Resminostat]: the relative cell viability is 0.59.

In the case of `COc1ccc(C(=O)CC(=O)c2ccc(C(C)(C)C)cc2)cc1` [Avobenzone], the relative cell viability is 1.1.

For the molecule `Cn1cnc2c(F)c(Nc3ccc(Br)cc3F)c(C(=O)NOCCO)cc21`, the relative cell viability came to 0.634.

As to `Cc1cc(C(=O)NOCCO)c(Nc2ccc(I)cc2F)n(C)c1=O`, the relative cell viability came to 0.141.

Take `O=C(NOCC(O)CO)c1cc(Br)c(F)c(F)c1Nc1ccc(I)cc1F` (stereo not drawn): the relative cell viability amounted to 0.87.

With `O=C(NOC[C@H](O)CO)c1ccc(F)c(F)c1Nc1ccc(I)cc1F`, the relative cell viability is 0.183.

With `O=C(NOCCO)c1ccc2cncn2c1Nc1ccc(I)cc1F`, the relative cell viability was found to be 0.133.

In the case of `O=C(NC[C@H](O)CO)c1ccncc1Nc1ccc(I)cc1F`, the relative cell viability came out at 0.201.

With `Cc1nc2c([nH]1)-c1ccccc1N(C(=O)c1ccc(NC(=O)c3ccccc3-c3ccccc3)cc1)CC2` [Conivaptan HCl], the relative cell viability turned out to be 0.972.

On to `CNC(=O)c1ccccc1Sc1ccc2c(/C=C/c3ccccn3)n[nH]c2c1` [Axitinib], for which the relative cell viability was determined as 0.715.

As to `COCC[n+]1c2c(n(Cc3cnccn3)c1C)C(=O)c1ccccc1C2=O` [YM155 (Sepantronium Bromide)], the relative cell viability worked out at 0.129.

As to `O=C(c1cncc(Br)c1)N1CCC(N2CCCC2)CC1`, the relative cell viability was determined as 1.16.

`COc1cc2c(cc1O)CC[C@@H]1[C@@H]2CC[C@]2(C)[C@@H](O)CC[C@@H]12` [2-Methoxyestradiol (2-MeOE2)]: the relative cell viability amounted to 1.06.

In the case of `CCCCCCCCCCCCCCCCO` [1-Hexadecanol], the relative cell viability is 1.14.

Consider `C[C@@H](Nc1cc(F)cc(F)c1)c1cc(C(=O)N(C)C)cc2c(=O)cc(N3CCOCC3)oc12`, for which the relative cell viability was found to be 0.998.

Take `COc1ccc(Cn2ccc3ccc(C(=O)NO)cc32)cc1`: the relative cell viability was found to be 0.91.

Consider `CCN(CC)Cc1ccc2cc(COC(=O)Nc3ccc(C(=O)NO)cc3)ccc2c1` [Givinostat (ITF2357)], for which the relative cell viability worked out at 0.109.

For the molecule `CCN(CC)CCNC(=O)c1ccc(N)cc1` [Procainamide HCl], the relative cell viability amounted to 0.947.

`COc1cc(NC(=O)c2ccccn2)ccc1Cl`: the relative cell viability stood at 1.05.

As for `CN(C)C(=S)NN=C(c1ccccn1)c1ccccn1`, the relative cell viability amounted to 0.15.

In the case of `CCOC(=O)[C@H](CCc1ccccc1)N[C@@H](C)C(=O)N1CCC[C@H]1C(=O)O` [Enalapril Maleate], the relative cell viability came to 1.15.

Turning to `CC#CC(=O)N1CC[C@@H](n2c(=O)n(-c3ccc(Oc4ccccc4)cc3)c3c(N)ncnc32)C1`, the relative cell viability came to 1.07.

Regarding `COC(=O)CC[C@H](NC(=O)[C@H](CC(=O)OC)NC(=O)OCc1ccccc1)C(=O)N[C@H](C(=O)N[C@@H](CC(=O)OC)C(=O)CF)C(C)C`, the relative cell viability worked out at 1.09.

`CCCCC(=O)N(Cc1ccc(-c2ccccc2-c2nnn[nH]2)cc1)[C@H](C(=O)O)C(C)C` [Valsartan]: the relative cell viability is 1.2.

On to `COc1ccc(-c2nc(N3CCOCC3)c3sc(CN(C)c4ncc(C(=O)NO)cn4)cc3n2)cn1`, for which the relative cell viability amounted to 0.181.

With `Cn1cnc2c(F)c(Nc3ccc(Br)cc3Cl)c(C(=O)NOCCO)cc21` [Selumetinib (AZD6244)], the relative cell viability was found to be 0.616.

Consider `COc1cc(N2CCC(N3CCN(C)CC3)CC2)ccc1Nc1ncnc(Nc2ccccc2S(=O)(=O)C(C)C)n1`, for which the relative cell viability stood at 1.09.

Turning to `Cc1cc(Nc2ncc(Cl)c(Nc3ccccc3S(=O)(=O)C(C)C)n2)c(OC(C)C)cc1C1CCNCC1`, the relative cell viability is 0.122.

With `NC(=S)N/N=C/c1ncccc1N` [Triapine], the relative cell viability came out at 1.02.

With `CC(=O)Nc1nc2c(Oc3cc(-c4ccc(C(F)(F)F)cc4)ncn3)cccc2s1`, the relative cell viability is 1.04.

As to `CN[C@H]1CN(c2ccc3c(=O)c(C(=O)O)cn(-c4nccs4)c3n2)C[C@@H]1OC` [Voreloxin (SNS-595)], the relative cell viability came out at 0.968.

As to `CC/C(=C(\c1ccc(O)cc1)c1ccc(OCCNC)cc1)c1ccccc1` [Endoxifen HCl], the relative cell viability came to 1.15.

In the case of `Oc1cc(O)c(Cl)cn1` [Gimeracil], the relative cell viability amounted to 1.

For `CNC(CC(=O)O)C(=O)O` [NMDA (N-Methyl-D-aspartic acid)], the relative cell viability turned out to be 1.15.

For the molecule `CO[C@H]1/C=C/O[C@@]2(C)Oc3c(C)c(O)c4c(O)c(c5c(nc6cc(C)ccn65)c4c3C2=O)NC(=O)/C(C)=C\C=C\[C@H](C)[C@H](O)[C@@H](C)[C@@H](O)[C@@H](C)[C@H](OC(C)=O)[C@@H]1C` [Rifaximin], the relative cell viability turned out to be 0.91.

On to `C=CCc1cc(OC)c(O)c(C(=O)NCCO)c1` [Alibendol], for which the relative cell viability worked out at 0.982.

For `CC1(C)CC[C@]2(C(=O)O)CC[C@]3(C)C(=CC[C@@H]4[C@@]5(C)CC[C@H](O)C(C)(C)[C@@H]5CC[C@]43C)[C@@H]2C1` [Oleanolic Acid], the relative cell viability was determined as 1.14.

Consider `C=C1C(=O)[C@]23[C@H](O)[C@H]1CC[C@H]2[C@@]12CO[C@]3(O)[C@@H](O)[C@@H]1C(C)(C)CC[C@@H]2O` [Oridonin], for which the relative cell viability turned out to be 1.11.

`Cc1csc(-c2nnc(Nc3ccc(Oc4ncccc4-c4ccnc(N)n4)cc3)c3ccccc23)c1`: the relative cell viability was determined as 1.

In the case of `CCCNC(=O)Nc1ccc(Oc2ncnc3cc(OC)c(OC)cc23)cc1Cl`, the relative cell viability is 1.14.

Consider `CCOc1cc2ncc(C#N)c(Nc3ccc(F)c(Cl)c3)c2cc1NC(=O)/C=C/CN(C)C` [Pelitinib (EKB-569)], for which the relative cell viability worked out at 0.9.
